We go through eleven compounds from PubChem BioAssay (NCATS).

“And” between values parts separate entries of the source, which are not always exact repeats. Equal entries are not always repeated. Results filed as inconclusive are left out. The source made the active and inactive calls. Unless noted, calls follow the shape of the dose curve; as a rule, active = well fitted curve in the direction sought with a large enough effect; inconclusive = small, poorly fitted or top-dose-only effect, or another doubt; inactive = no such curve, though single readings can be large; an effect the other way counts as inactive or inconclusive.

Experiment [1] concerns the target T1, Hexokinase-4 (Homo sapiens) + Glucokinase regulatory protein (Homo sapiens) (UniProt P35557+Q14397). Kind of experiment: qHTS assay for inhibitors of recombinant human GCK-GKRP interaction: Diaphorase-coupled assay (AID 743205). Summed up:
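Resorufin fluorescence (525/590 nm), read each minute over 30 min, reports GCK activity coupled via G6PDH and diaphorase. Reaction: 10 nM GST-GCK, 10 nM FLAG-GKRP, 5 mM glucose, 0.4 mM ATP, 0.15 mM NADP+, 0.1 mM resazurin.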

Experiment [2] addresses T1, Hexokinase-4 (Homo sapiens) + Glucokinase regulatory protein (Homo sapiens). The experiment is described as follows: qHTS assay for inhibitors of recombinant human GCK-GKRP interaction: ADP-Glo assay (AID 743206).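 Also: plate controls were DMSO plus enzyme for no effect and no enzyme for full effect.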 The procedure, abridged: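 GST-GCK and FLAG-GKRP (15 nM each in the dispensed mix, with 2 uM S6P) react with 0.4 mM ATP and 5 mM glucose (final) in Hepes pH 7.6 for 60 min at room temperature. ADP is measured by ADP-Glo luminescence.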
For orientation: In qHTS, concentration-response curves come from the screen itself.

Experiment [3] has the same target. Kind of experiment: qHTS assay for inhibitors of recombinant human GCK-GKRP interaction: HTRF assay (AID 743207).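 Also: 0% = DMSO with GCK present and -100% = DMSO wells lacking GCK.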 The procedure, abridged: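 HTRF read-out (ex 320 nm; 615/665 nm emission) after 60 min RT equilibration of 5 nM GST-GCK, 5 nM FLAG-GKRP, 2 uM S6P, compound and anti-FLAG/anti-GST detection antibodies; signal normalized between DMSO wells with and without GCK.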

The nature of experiment [4]: qHTS Assay for Identifying Gametocytocidal Compounds (AID 743244).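 Also: % is scaled to controls: 0 for no effect and ±100 for the full control effect; actives lower the fluorescent signal which means gametocytes are killed.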 Conditions: P. falciparum 3D7 stage III-V gametocytes, alamarBlue, 72 h; max response: stronger effect = lower value. Summed up:
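Viability read-out was resazurin reduction (alamarBlue, 24 h) measured at Ex 525/Em 598 nm. Beforehand, late-stage (III-V) 3D7 P. falciparum gametocytes at 20,000 cells/well were incubated with compound 72 h at 37C under 5% CO2.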

Experiment [5] is described as follows: qHTS assay for measurement of the activity of small molecule inhibitors on Zika virus induced Caspase-3 activity in human iPSC derived neural progenitor cells (hNPCs) (AID 1224857). Also: % of control where 0% means no effect; nearly all actives have a fitted effect of over 65% in size. The procedure, abridged:
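Percent inhibition of virus-induced caspase-3/7 luminescence (Caspase-Glo), scaled between uninfected cells and Zika-infected cells. hNPCs received compound 1 hr before ZIKV at 2 FFU/cell, with 6 hours infection at 37 C.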

A short description of experiment [6]: qHTS assay for measurement of the activity of small molecule inhibitors on Zika virus induced Caspase-3 activity in human astrocytoma cells (AID 1224859).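 Also: plate controls were ZIKV-infected untreated cells for no effect and uninfected cells for full effect.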 Summed up: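 Luminescent caspase-3/7 read-out (30 min reagent, room temperature) in human SNB-19 cells infected 6 h with ZIKV (2 FFU/cell) after 1 h compound pre-incubation; Data were normalised to uninfected and infected wells.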

The nature of experiment [7]: qHTS profiling of the MIPE4 collection as inhibitors of Plasmodium falciparum (3D7) proliferation (AID 743344; call rule not given here). Conditions: P. falciparum 3D7 in erythrocytes, SYBR Green DNA fluorescence, 72 h; at 28.5 µM (top of the series) unless noted. Summed up:
(§1)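 Erythrocytes infected with P. falciparum (0.3% parasitemia, 2.5% hematocrit) incubated with compounds 72 h at 37 C, 5% CO2. Lysis with saponin/Triton buffer containing SYBR Green I, overnight at room temperature in the dark; DNA fluorescence (485/535 nm) normalised to 0.29 uM artemisinin and DMSO.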

A short description of experiment [8]: qHTS profiling of the MIPE4 collection as inhibitors of Plasmodium falciparum (DD2) proliferation (AID 743345; call rule not given here). Conditions: P. falciparum Dd2 in erythrocytes, SYBR Green DNA, 72 h; at 28.5 µM (top of the series) unless noted. The procedure, abridged:
as §1

A short description of experiment [9]: qHTS profiling of the MIPE4 collection as inhibitors of Plasmodium falciparum (DD2) proliferation (Rep 2) (AID 743346; call rule not given here). Conditions: P. falciparum Dd2 in erythrocytes, SYBR Green DNA, 72 h; at 28.5 µM (top of the series) unless noted. Summed up:
as §1

A short description of experiment [10]: qHTS profiling of the MIPE4 collection as inhibitors of Plasmodium falciparum (HB3) proliferation (AID 743347; call rule not given here;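 also: plate controls were DMSO vehicle wells for no effect and artemisinin wells for full effect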). Conditions: P. falciparum HB3 in erythrocytes, SYBR Green DNA, 72 h; at 28.5 µM (top of the series) unless noted. Summed up: as §1
A short description of experiment [11]: High-throughput drug toxicity screening in the BPDCN cell line Cal-1 (AID 1224825; call rule not given here). Conditions: Cal-1 BPDCN cell viability, qHTS; at 45.8 µM (top of the series) unless noted. The procedure, abridged: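 Exponentially growing Cal-1 cells, 500 per well in phenol red-free RPMI with 10% FBS, were exposed to compounds for 48 h at 37 °C, 5% CO2. Viability was read by CellTiter-Glo luminescence and normalised to DMSO (100%) and 9.2 uM bortezomib (0%).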

Experiment [12] in a line: qHTS Screen of the MIPE 4.0 Collection Against Ewings Sarcoma (RDES) (AID 1259252). Also: nearly all actives have a fitted effect of over 35% in size. Also: potency is read from the fitted curve at half-maximal effect. The procedure, abridged: (§2)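 Here, cells in 5% FBS RPMI were exposed for two days (48 h) to compound dilutions added four hours after plating. ATP-based CellTiter-Glo luminescence measured viability, normalized to vehicle and no-cell blanks.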
A short description of experiment [13]: qHTS Screen of the MIPE 4.0 Collection Against Ewings Sarcoma (TC71) (AID 1259253). Also: nearly all actives have a fitted effect of over 40% in size. Also: potency is read from the fitted curve at half-maximal effect. The procedure, abridged:
as §2

Experiment [14] in a line: qHTS Screen of the MIPE 4.0 Collection Against Ewings Sarcoma (EW8) (AID 1259255). Also: nearly all actives have a fitted effect of over 35% in size. Also: potency is read from the fitted curve at half-maximal effect.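 As to viability: 100% = DMSO-treated cells and 0% = medium-only wells without cells.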 The procedure, abridged:
as §2

A short description of experiment [15]: qHTS assay for small molecule agonists of the antioxidant response element (ARE) signaling pathway measured by Nrf2-dependant transcriptional activity - cell viability counter screen (AID 720653; active = well fitted curve in the direction sought with a large enough effect in the repeat runs; an effect the other way counts as inactive or inconclusive; also: potency is read from the fitted curve at half-maximal effect; as to max response: % is scaled to controls: 0 for no effect and ±100 for the full control effect). Conditions: ARE-bla HepG2 viability, CellTiter-Glo ATP luminescence, 16 h; max response: stronger effect = lower value. The procedure, abridged:
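ARE-bla HepG2 cells (2,000/well) rested 5 hrs at 37C/5% CO2, then exposed to compounds in DMSO for 16 hrs. Viability was read in the same wells as intracellular ATP by luminescence, 30 min at room temperature after reagent addition.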

Experiment [16] can be described thus: qHTS profiling for inhibitors of Plasmodium falciparum (3D7) proliferation (AID 743322).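 Also: infected erythrocytes exposed to compound for 72 h before lysis; 100% = DMSO vehicle wells and 0% = 0.29 µM artemisinin.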 Conditions: P. falciparum 3D7 proliferation; at 28.7 µM (top of the series). Summed up: as §1
Experiment [17] is described as follows: qHTS profiling for inhibitors of Plasmodium falciparum (DD2) proliferation (AID 743323; call rule not given here). Conditions: lower = more inhibition; at 28.7 µM (top of the series). Summed up: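 Parasite proliferation measured via DNA-dye fluorescence, as uninfected erythrocytes lack DNA. Cultures at 0.3% parasitemia and 2.5% hematocrit incubated 72 h with compound; signal scaled between vehicle and 0.29 uM artemisinin wells.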

Experiment [18] is described as follows: qHTS profiling for inhibitors of Plasmodium falciparum (HB3) proliferation (AID 743324).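 Also: 100% = DMSO vehicle wells and 0% = artemisinin-treated control wells.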 Conditions: Plasmodium falciparum HB3 blood-stage proliferation; at 28.7 µM (top of the series). Summed up: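 P. falciparum HB3 grown in erythrocytes (0.3% parasitemia, 2.5% hematocrit final) with compound for 72 h at 37 C, 5% CO2. Parasite DNA detected by SYBR Green after saponin/triton lysis overnight; normalized to 0.29 uM artemisinin and DMSO.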

T1 sequence (P35557 whole entry, looked up): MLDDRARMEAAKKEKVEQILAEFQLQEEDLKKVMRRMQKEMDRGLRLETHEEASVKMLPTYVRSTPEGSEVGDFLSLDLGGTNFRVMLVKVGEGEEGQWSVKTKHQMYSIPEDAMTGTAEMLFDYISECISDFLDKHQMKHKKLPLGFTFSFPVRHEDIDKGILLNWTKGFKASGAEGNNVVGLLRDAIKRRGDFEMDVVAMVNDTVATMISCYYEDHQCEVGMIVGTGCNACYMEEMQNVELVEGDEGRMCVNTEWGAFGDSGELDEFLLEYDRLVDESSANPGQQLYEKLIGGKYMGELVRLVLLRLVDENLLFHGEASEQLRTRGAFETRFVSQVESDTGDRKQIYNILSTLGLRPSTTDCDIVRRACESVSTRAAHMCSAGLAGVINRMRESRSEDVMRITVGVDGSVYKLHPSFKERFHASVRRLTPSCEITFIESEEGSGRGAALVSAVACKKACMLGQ
T1 sequence (Q14397 whole entry, looked up): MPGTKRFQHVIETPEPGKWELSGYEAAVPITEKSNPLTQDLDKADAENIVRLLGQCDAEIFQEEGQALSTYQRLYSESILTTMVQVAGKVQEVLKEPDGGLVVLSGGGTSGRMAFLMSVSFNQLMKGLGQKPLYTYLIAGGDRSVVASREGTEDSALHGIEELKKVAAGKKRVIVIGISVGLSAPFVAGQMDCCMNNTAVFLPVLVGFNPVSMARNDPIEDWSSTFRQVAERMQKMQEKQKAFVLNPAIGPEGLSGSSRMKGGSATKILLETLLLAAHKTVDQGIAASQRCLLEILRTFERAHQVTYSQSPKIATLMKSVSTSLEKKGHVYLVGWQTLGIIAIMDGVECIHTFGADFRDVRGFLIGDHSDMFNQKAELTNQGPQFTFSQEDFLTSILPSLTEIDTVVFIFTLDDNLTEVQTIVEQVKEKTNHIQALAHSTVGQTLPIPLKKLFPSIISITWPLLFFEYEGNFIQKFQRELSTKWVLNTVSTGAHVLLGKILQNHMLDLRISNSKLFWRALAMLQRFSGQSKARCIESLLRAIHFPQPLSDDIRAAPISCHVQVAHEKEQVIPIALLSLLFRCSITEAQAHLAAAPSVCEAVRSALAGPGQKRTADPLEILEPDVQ

For `Cc1cccc(C)c1OCC(C)N` (stereo not given), the outcome in experiment [1], in experiment [2] and in [3] was inactive. Further, the max response in experiment [4] was 9.33% (inactive) and -4.15% (inactive) and 13.1% (inactive). Besides, the Potency result in [5] and in experiment [6] was “inactive” each time.
As to `Clc1ccc(C(c2ccc(Cl)cc2)n2cc[n+](CC(OCc3ccc(Cl)cc3Cl)c3ccc(Cl)cc3Cl)c2)cc1` (stereo not given), the outcome in experiment [1] and in experiment [2] was inactive. In experiment [7], this compound displayed a parasite growth, % of DMSO control of 6.19%. Further, in [8], the parasite growth remaining, % of DMSO control (lower = more inhibition) was found to be 5.85%. For the same compound, in experiment [9], the parasite growth, % of control (lower = inhibition) worked out at 17.2%. The compound also came in with a growth, % of control in [10] of 7.48%. In experiment [11], the viability (% of control) amounted to 3.49%. Besides, the Potency was 16.6 µM (active) in experiment [12], 20.9 µM (active) in experiment [13] and 23.5 µM (active) in [14].
Regarding `O=c1c(-c2ccc(O)cc2)coc2cc(OC3O[C@H](CO)[C@H](O)[C@H](O)[C@H]3O)cc(O)c12` (stereo not given in full), the parasite growth remaining, % of DMSO control (lower = more inhibition) in [8] worked out at 88.8%. Moreover, in [9], the parasite growth, % of control (lower = inhibition) came out at 65.7%. In [10], the growth, % of control was determined as 54%. Besides, in experiment [11], the viability (% of control) is 37.3%. Further, the Potency in experiment [12] is 3.72 µM (active); in experiment [13], 7.43 µM (active); in experiment [14] it was 18.7 µM (active).
With `CC/C(=C(\c1ccccc1)c1ccc(OCCN(C)C)cc1)c1ccccc1`, in experiment [15], the max response is -20.9% (inactive). Besides, the result in [1], in [2] and in experiment [3] was inactive. Also, the Potency entry in experiment [5] and in experiment [6] was “inactive” each time.
`CC=CC(=O)N(CC)c1ccccc1C`: in [7], the parasite growth, % of DMSO control is 92.3%. The parasite growth remaining, % of DMSO control (lower = more inhibition) in [8] amounted to 104%. In [9], the parasite growth, % of control (lower = inhibition) worked out at 142%. The viability (% of control) in [11] was 35%. Moreover, the Potency entry in experiment [14] is “inactive”.
Regarding `NC(=S)c1ccc[n+]([C@@H]2O[C@@H](COP(=O)([O-])OP(=O)(O)OC[C@H]3O[C@@H](n4cnc5c(N)ncnc54)[C@H](OP(=O)(O)O)C3O)C(O)C2O)c1` (stereo not given in full), the Potency result in experiment [5] was “inactive”.
For `COC(=O)[C@@H]1[C@H]2C[C@H]3c4[nH]c5ccccc5c4CCN3C[C@@H]2CC[C@@H]1O`, the outcome in experiment [1], in [2] and in experiment [3] was inactive. Further, the Potency result in experiment [5] and in experiment [6] was “inactive” in each case.
Compound `C[C@@H](O)[C@H]1C(=O)N2C(C(=O)O)=C(S[C@@H]3CN[C@H](C(=O)N(C)C)C3)[C@H](C)[C@H]12` gave a parasite growth, % of DMSO control in experiment [7] of 109% [at 9.64 µM]. Besides, the parasite growth remaining, % of DMSO control (lower = more inhibition) in experiment [8] stood at 102% [at 9.64 µM]. In experiment [9], the parasite growth, % of control (lower = inhibition) was determined as 118% [at 9.64 µM]. The compound also showed a growth, % of control in experiment [10] of 61.4% [at 9.64 µM]. Also, the Potency result in experiment [5] is “inactive”.
As for `CC1=C(/C=C/C(C)=C/C=C/C(C)=C/C(=O)Nc2ccc(O)cc2)C(C)(C)CCC1`, the Potency in experiment [15] was 44.7 µM (active). The result in experiment [1], in experiment [2] and in [3] was inactive. In experiment [16], this compound displayed a remaining parasite growth % (stronger effect = lower value) of 14.1%. This compound gave an activity, percent of control in experiment [17] of 22.9%. In addition, the remaining proliferation (% of control), lower = more inhibition in experiment [18] was -0.513%. In addition, the Potency entry in experiment [5] and in [6] was “inactive” in each case.
Turning to `O=C(O)c1ccccc1C(=O)Nc1ccc(-c2ccccc2)cc1`, the parasite growth remaining, % of DMSO control (lower = more inhibition) in experiment [8] turned out to be 104%. Also, the viability (% of control) in experiment [11] was 111%. The Potency entry in experiment [12], in experiment [13] and in experiment [14] was “inactive” throughout.
As for `OC[C@@H](O)[C@H](O)[C@H](O)[C@@H](O)CO`, the Potency result in experiment [6] is “inactive”.
